The values below come from PubChem BioAssay AID588342 (National Center for Advancing Translational Sciences (NCATS), 2011).

SMILES strings stand for the structures. The whole screen tested about 360,000 compounds, of which about 25,000 (6.9%) were called active. A call without a number means that no potency is given here. Another 9% or so got no clear call; they are omitted. Calls follow the shape of the dose curve; as a rule, active = well fitted inhibition curve with a large enough effect; inconclusive = small, poorly fitted or top-dose-only effect; inactive = flat fitted curve, though single readings scatter. The sample as a whole holds a higher share of actives than the screen did.
Potency is read from the fitted curve at half-maximal effect.

Sequence of Luciferin 4-monooxygenase (Photinus pyralis) (P08659 whole entry, looked up): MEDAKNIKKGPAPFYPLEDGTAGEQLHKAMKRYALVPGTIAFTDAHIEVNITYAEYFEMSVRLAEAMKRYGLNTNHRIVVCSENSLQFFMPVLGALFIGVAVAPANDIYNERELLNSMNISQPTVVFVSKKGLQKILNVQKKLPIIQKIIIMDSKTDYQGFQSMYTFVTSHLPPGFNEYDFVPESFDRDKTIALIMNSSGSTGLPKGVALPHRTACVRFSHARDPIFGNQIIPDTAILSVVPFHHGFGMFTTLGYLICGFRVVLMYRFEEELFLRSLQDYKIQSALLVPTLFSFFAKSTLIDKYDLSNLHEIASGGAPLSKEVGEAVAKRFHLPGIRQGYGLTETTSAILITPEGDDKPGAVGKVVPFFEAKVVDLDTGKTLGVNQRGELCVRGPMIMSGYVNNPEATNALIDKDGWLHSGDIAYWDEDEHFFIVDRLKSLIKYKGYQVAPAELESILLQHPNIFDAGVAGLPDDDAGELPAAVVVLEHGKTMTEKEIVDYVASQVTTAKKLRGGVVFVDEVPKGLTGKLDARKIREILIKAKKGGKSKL

The experiment addresses Luciferin 4-monooxygenase (Photinus pyralis) (UniProt P08659). The experiment in a line: qHTS profiling assay for firefly luciferase inhibitor/activator using purifed enzyme and Km concentrations of substrates (counterscreen for miR-21 project). Also: nearly all actives have a fitted effect of over 55% in size. The conditions noted are these: purified FLuc, luminescence inhibition; series mostly up to 57.5 µM. The procedure, abridged:
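Purified P. pyralis luciferase, 10 nM final, with Km-level 10 uM D-luciferin and 10 uM ATP in 50 mM Tris acetate pH 7.5, 10 mM Mg acetate, 0.01% Tween-20, 0.05% BSA; 6-point qHTS titration about 60 µM downward; luminescence read.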
(In general: qHTS replaces the single test concentration by a dilution series.)
For the compound `O=CN1CCN(C(=O)c2ccc3c(c2)OCO3)CC1`, the Potency result was “inactive”.

Regarding `COc1ccc(CCC(=O)OCC(=O)Nc2ccc(C)c(S(=O)(=O)N(C)C)c2)cc1`, the Potency result is “inactive”.

For `Cc1ccc(-c2csc(-c3cc(C)on3)n2)cc1`, the Potency is 8.49 µM (active).

On to `CCOC(=O)N1CCc2c(sc3c2c(=O)n(Cc2ccccc2)c(=O)n3CC(=O)Nc2cccc(C)c2)C1`, for which the Potency result is “inactive”.

In the case of `COc1ccccc1/C=C1\SC(=O)N(CCC(=O)N(C)C2CCS(=O)(=O)C2)C1=O` (stereo not given), the Potency was 16.9 µM (active).

For `CCOc1ccc(C(=O)N2CCN(CCc3ccccn3)CC2)cc1`, the Potency entry was “inactive”.

On to `COc1ccccc1N=C1SC(C)CN1C(=O)C1CCC1` (stereo not given), for which the Potency result was “inactive”.

In the case of `CC(C)C(C)NC(=O)COc1ncnc2ccccc12` (stereo not given), the Potency entry was “inactive”.

Take `CCn1c(Cc2ccc(OC)cc2)nnc1SCC(=O)Nc1ccc(N2CCOCC2)cc1`: the Potency is 23.9 µM (active).

For `COc1ccc2oc(=O)c(C(=O)N3CCN(c4ccccc4F)CC3)cc2c1`, the Potency entry is “inactive”.

As for `Cc1ccc(NC(=O)CN(C)C(=O)c2ccc(Br)o2)cc1`, the Potency entry was “inactive”.

Consider `Cc1ccc(/C=C2\CCn3c2nc2cc(C(=O)O)ccc2c3=O)c(C)c1`, for which the Potency result is “inactive”.

Take `COc1ccc(C)cc1NC(=O)CN1c2cccc3cccc(c23)S1(=O)=O`: the Potency entry is “inactive”.

Take `CSc1nnc(NC(=O)c2nc(S(=O)(=O)Cc3ccc(C)cc3)ncc2Cl)s1`: the Potency entry is “inactive”.

For `Cc1ccc(C(=O)NCC(=O)OCC(=O)Nc2cccc(S(=O)(=O)N3CCCC3)c2)cc1C`, the Potency was 9.53 µM (active).

As for `O=C(CN1C(=O)CCn2nc(-c3ccccc3)cc21)NCc1ccccc1`, the Potency entry was “inactive”.

With `O=C(Nc1ccc(Br)cc1)c1ccc(Br)c(S(=O)(=O)NCc2ccccc2)c1`, the Potency entry was “inactive”.

For `Cc1ccccc1C(=O)Nc1ccccc1NC(=O)c1ccccc1C`, the Potency entry was “inactive”.

For the compound `COc1ccc(Cn2c(-c3ccc(Cl)cc3)c[n+]3ccccc23)cc1`, the Potency was 19 µM (active).

Turning to `CCCN1CCN(CCCNC(=O)c2cnn(-c3ccc(C)cc3)c2-n2cccc2)CC1`, the Potency result was “inactive”.

`Cc1ccc(S(=O)(=O)N2CCCCC2)cc1NC(=O)[C@@H]1CCCN1C(=O)c1cccs1`: the Potency result was “inactive”.

Regarding `CC(=O)Nc1ccc(C(=O)/C=C/c2ccc[nH]2)cc1`, the Potency is 8.49 µM (active).

As for `Oc1ccc2ccccc2c1C=Nc1ccccc1`, the Potency was 16.9 µM (active).

Turning to `Cn1nnc(NC(=S)NC(=O)c2ccccc2)n1`, the Potency entry was “inactive”.

Regarding `O=C(CCSc1ccccc1)N1CCN(c2ccccc2F)CC1`, the Potency is 10.7 µM (active).

`O=C(CSc1nc(=O)n(Cc2cccnc2)c2c1CCC2)Nc1ccc(F)cc1F`: the Potency entry is “inactive”.

For `CCOC(=O)c1cc2c(=O)n3ccccc3nc2n(CC2CCCO2)c1=NC(=O)c1ccccc1Br` (stereo not given), the Potency entry is “inactive”.

Consider `C/C(CC(=O)Nc1ccc(N(C)C)cc1)=N\NC(=O)c1ccccc1F`, for which the Potency result was “inactive”.

In the case of `CC(C)(C)OC(=O)N/N=C/c1cn(-c2ccccc2)nc1-c1cccnc1`, the Potency result is “inactive”.

For the compound `Cn1c(=O)c2sccc2n2c(CCC(=O)NCc3ccccc3Cl)nnc12`, the Potency result is “inactive”.

Take `O=C1N=C(N2CCOCC2)S/C1=C\C=C/c1ccccc1`: the Potency is 10.7 µM (active).

On to `CCc1cccc(NC(=O)CCC(=O)O)c1`, for which the Potency entry was “inactive”.

For `CC(=O)c1ccc(S(=O)(=O)Nc2ccc(-c3ccc4nncn4n3)cc2)cc1`, the Potency entry is “inactive”.

As to `Cc1cc(Cl)c2oc(C(=O)N(C)C(C)c3ccccn3)c(C)c2c1` (stereo not given), the Potency is 19 µM (active).

Turning to `Clc1ccc(Nc2nc(-c3cccs3)cs2)nc1`, the Potency is 1.51 µM (active).

Consider `CCOC(=O)C1CCC(CN(Cc2ccc(OC)cc2)S(=O)(=O)c2ccc(F)c(C(=O)Nc3cc(C)ccc3C)c2)CC1` (stereo not given), for which the Potency result was “inactive”.

Consider `COc1ccc(S(=O)(=O)N2CCN(C(=O)NC3CCCCC3)CC2)cc1`, for which the Potency result was “inactive”.

With `CCOC(=O)c1c(N)nn(C(=O)c2ccccc2)c1-c1ccccc1`, the Potency entry was “inactive”.

In the case of `CC(=O)c1ccc2c(c1)OCCOCCOc1ccc(C(C)=O)cc1OCCOCCO2`, the Potency entry is “inactive”.

For the compound `O=C(Nc1ccc(NC(=O)c2ccco2)c(Cl)c1)c1cccc([N+](=O)[O-])c1`, the Potency entry was “inactive”.

On to `COc1cccc(N=C2SC(C(=O)Nc3cccc(Cl)c3)CC(=O)N2C)c1` (stereo not given), for which the Potency result is “inactive”.

As for `Cc1cccc(NC(=O)c2ccccc2NC(=O)C(C)(C)C)n1`, the Potency result is “inactive”.

For the compound `COc1ccccc1CNC(=O)CCCn1c(=O)c2ccccc2n(CC(=O)Nc2ccc(C)cc2Cl)c1=O`, the Potency entry is “inactive”.

For `Cc1ccc(NC(=O)NCC(c2cccnc2)N2CCOCC2)cc1` (stereo not given), the Potency entry was “inactive”.

Take `O=C1NC(Nc2nc3ccccc3s2)(C(F)(F)F)C(=O)N1C1CCCCC1` (stereo not given): the Potency entry was “inactive”.

As for `CC1CCCC(C)N1C(=O)CN1CCN(c2nc(-c3ccc(F)cc3)cs2)CC1` (stereo not given), the Potency entry is “inactive”.

`COc1cc(/C=C2/C(=O)ON=C2C)ccc1OCc1ccccc1F`: the Potency was 6.75 µM (active).

As to `CCOc1ccc(NC(=O)c2c(NC(=O)Cc3ccccc3)sc3c2CCC(C)C3)cc1` (stereo not given), the Potency entry was “inactive”.

For the compound `CCn1c(NC(=O)c2nn(C)cc2Br)nc2ccccc21`, the Potency result was “inactive”.

On to `C/C(=N\c1nc2ccccc2n1C)c1cc(Cl)ccc1O`, for which the Potency result was “inactive”.

As for `Cc1ccc(-n2c(=O)c3cccnc3n2CC(=O)NCc2ccc(F)cc2)cc1C`, the Potency entry is “inactive”.

Regarding `Cc1nc2ccccc2n1CC(=O)N/N=C/c1cccs1`, the Potency entry was “inactive”.

As for `CC1=C(C(=O)OCC2CCCCC2)C(c2c(F)cccc2Cl)CC(=O)N1` (stereo not given), the Potency result was “inactive”.

As for `O=C(COC(=O)Cc1c[nH]c2ccccc12)NCCc1ccccc1`, the Potency entry is “inactive”.

On to `Cc1cc(NC(=O)COc2ccc([N+](=O)[O-])cc2)no1`, for which the Potency entry was “inactive”.

`C#C[C@]1(O)CC[C@H]2[C@@H]3CCC4=CC(=O)CC[C@@H]4[C@H]3CC[C@@]21CC`: the Potency entry was “inactive”.

For `Cc1ccc(CCNC(=O)c2ccc(CNS(=O)(=O)c3ccc(C)cc3)cc2)cc1`, the Potency entry was “inactive”.

Regarding `Cc1nc2ccccc2c(=O)n1NC(=O)c1ccccc1`, the Potency entry was “inactive”.

With `Cc1cc(C(=O)COC(=O)CNC(=O)c2ccc(F)cc2)c(C)n1Cc1ccco1`, the Potency was 6.75 µM (active).

As for `O=c1ccc2c(-c3ccccc3S(=O)(=O)O)c3ccc(O)c(O)c3oc-2c1O`, the Potency is 13.5 µM (active).

As for `COc1cc2nc(Cl)nc(NCCO)c2cc1OC`, the Potency result was “inactive”.

As for `COCCNC(=S)N1CCC(NC(=O)C23CC4CC(CC(C4)C2)C3)CC1`, the Potency result was “inactive”.

On to `Cc1ccc(NC(=O)CCC(=O)N/N=C/c2ccco2)c(C)c1`, for which the Potency entry is “inactive”.

For the compound `Cc1ccc(C2CC(c3cccc(C)c3)n3nc(N)nc3N2)cc1` (stereo not given), the Potency entry was “inactive”.

On to `CCOc1ccc(OCC(=O)OC(C)C(=O)NC2CCCCC2C)cc1` (stereo not given), for which the Potency result was “inactive”.

On to `CCOC(=O)c1c(C)oc2nc(C)nc(N3CCN(c4ccc(OC)cc4)CC3)c12`, for which the Potency result was “inactive”.

`Cc1ccccc1CN1CCC(CNC(=O)c2c(C)oc3ncnc(N4CCCCC4)c23)CC1`: the Potency entry was “inactive”.

For the compound `CCOC(=O)c1sc(NC(=O)c2cc(S(=O)(=O)N3CCOCC3)ccc2C)nc1C`, the Potency result is “inactive”.

Consider `CC(=O)Nc1ccc(S(=O)(=O)N(C)CC(=O)NCCC2=CCCCC2)cc1`, for which the Potency result was “inactive”.

With `COc1ccc2oc(=N)c(C(=O)Nc3ccc(Br)cc3)cc2c1`, the Potency result is “inactive”.
